Screens: PubChem, National Center for Advancing Translational Sciences (NCATS)
IL-1B inflam inh = blocks inflammasome-driven IL-1 beta release | activity change, % at 57.5 µM | AID 743279 | THP-1 LPS/ATP IL-1B secretion, AlphaLISA, 16 h; active compounds read low | 360,000 compounds, 4.7% hits; in the data active = activity change below about -50%; inconclusive = mostly about -30% to -49%
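Secreted IL-1B measured by AlphaLISA bead assay after 16 h compound exposure of THP-1 cells; compounds (final up to 57.5 uM) added 1 h before LPS (250 ng/mL) and ATP (1.25 mM) stimulation; lower signal means less secretion.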
ELG1 repair inh = blocks ELG1-dependent DNA repair in HEK293T cells. HEK293T ELG1-luciferase reporter, luminescence, 16 h; DNA damage induced by 5-fluorouridine. Potency, µM (top dose mostly 46.1 µM), usual class: inhibitors. 330,000 compounds, 2.3% hits. AID 504467; note: nearly all actives have a fitted effect of over 55% in size
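Luminescence from the luciferase reporter, measured 30 min after ONE-Glo reagent at room temperature, was the read-out. Beforehand, 2,000 cells per well were exposed for 16 hr at 37 °C to 5-fluorouridine together with compound or vehicle.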
DT40 TDP1 CPT = growth inhibition of DT40 Tdp1-/-;hTDP1 cells with camptothecin (screen for TDP1 inhibitors); chicken DT40 Tdp1-/-;hTDP1 cells + 20 nM CPT, ATP luminescence, 48 h; Potency, µM (doses to about 46.2 µM), hits mostly inhibitors; 420,000 compounds, 12% hits; AID 686979; note: nearly all actives have a fitted effect of over 55% in size
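Chicken DT40 Tdp1-/- cells stably complemented with human TDP1 were seeded at 400 cells/well in medium containing 20 nM camptothecin, exposed to pin-transferred compounds, and grown at 37 °C for at least 48 hr. Viability was read as ATP luminescence.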
VP16 counter = counter-screen for ROR gamma inhibitors: Gal4-VP16 reporter; Drosophila S2 Gal4-VP16 UAS-luciferase, luminescence, 20 h; 310,000 compounds, 3.5% hits; Potency, µM (series often up to 53.6 µM), actives largely listed as inhibitors;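 note: Gal4-VP16 expression switched on by copper sulfate through the metallothionein promoter; nearly all actives have a fitted effect of over 50% in size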
RORg inh = blocks mouse ROR gamma transcriptional activity. Drosophila S2 Gal4-RORgamma UAS-luciferase reporter, 20 h. Potency, µM (highest dose often 53.6 µM), actives largely listed as inhibitors. 310,000 compounds, 5.4% hits. AID 2551; note: nearly all actives have a fitted effect of over 60% in size
Target sequence (P51450 whole entry, looked up, the tested form may be a part): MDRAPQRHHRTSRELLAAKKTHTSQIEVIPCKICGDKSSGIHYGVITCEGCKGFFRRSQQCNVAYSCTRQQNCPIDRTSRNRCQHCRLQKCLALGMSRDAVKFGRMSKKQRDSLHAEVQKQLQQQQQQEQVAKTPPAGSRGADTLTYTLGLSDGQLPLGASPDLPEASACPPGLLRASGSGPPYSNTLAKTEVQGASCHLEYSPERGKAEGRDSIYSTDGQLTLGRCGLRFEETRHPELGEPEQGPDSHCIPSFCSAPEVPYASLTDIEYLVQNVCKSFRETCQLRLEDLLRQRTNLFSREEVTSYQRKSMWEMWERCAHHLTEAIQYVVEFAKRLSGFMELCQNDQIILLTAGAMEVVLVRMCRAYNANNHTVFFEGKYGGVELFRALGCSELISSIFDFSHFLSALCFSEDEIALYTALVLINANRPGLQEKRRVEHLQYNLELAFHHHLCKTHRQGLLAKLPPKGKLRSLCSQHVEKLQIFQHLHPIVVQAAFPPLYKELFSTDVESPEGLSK
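A Gal4/UAS one-hybrid system in insect cells: metallothionein-promoter Gal4–ROR gamma fusion plus Photinus luciferase reporter. Copper sulfate 700 uM final, 20 hr ambient incubation, luminescent detection after 10 min with reagent.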
TDP1 cell noCPT = qHTS for Inhibitors of human tyrosyl-DNA phosphodiesterase 1 (TDP1): qHTS in cells in absence of CPT | 420,000 compounds, 15% hits | Potency, µM (top dose mostly 46.2 µM), most hits filed as inhibitors | DT40 Tdp1-/- hTDP1 cells, no CPT, ATP luminescence, 48 h; note: nearly all actives have a fitted effect of over 55% in size
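Growth kinetics read by CellTiter-Glo luminescence after ≥48 hr at 37 °C. Cells: DT40 Tdp1-/- stably carrying human TDP1, 400 per well, compound exposure in the absence of CPT (DMSO vehicle).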
Of the large screens only hits and unclear results are named; the others gave an inactive call. Shown are actives, neighbours in structure and some others; about 21% of the full set was active somewhere. Unless noted, calls come from the whole dose curve; as a rule, active = well fitted curve in the direction sought with a large enough effect; inconclusive = small, poorly fitted or top-dose-only effect, or another doubt; inactive = no such curve, though single readings can be large; an effect the other way counts as inactive or inconclusive.

C=CCNC(=O)c1cc(-c2ccccc2)sc1N	DT40 TDP1 CPT inconclusive, TDP1 cell noCPT inconclusive (no result: ELG1 repair inh, VP16 counter, RORg inh)
Cc1cccc(N(C)c2nc3ccccc3c3nnc(C)n23)c1	DT40 TDP1 CPT inconclusive, TDP1 cell noCPT 29µM (no result: IL-1B inflam inh, ELG1 repair inh, VP16 counter, RORg inh)
Cn1cnnc1Sc1ccc(CN2CCOc3ccc(C4=CCCCC4)cc3C2)o1	TDP1 cell noCPT inconclusive (no result: IL-1B inflam inh, ELG1 repair inh, VP16 counter, RORg inh)
COc1ccccc1CNc1nc(Nc2cccc(-c3cnco3)c2)c2sccc2n1	DT40 TDP1 CPT 18µM, TDP1 cell noCPT 21µM (no result: IL-1B inflam inh, ELG1 repair inh, VP16 counter, RORg inh)
COc1ccc(CCNC/C=C/c2ccccc2)cc1	IL-1B inflam inh -68, DT40 TDP1 CPT inconclusive, TDP1 cell noCPT inconclusive (no result: ELG1 repair inh, VP16 counter, RORg inh)
CC1CN(S(=O)(=O)c2cccc(C(=O)OCCOc3ccccc3)c2)CC(C)O1 (stereo not drawn)	ELG1 repair inh inconclusive, DT40 TDP1 CPT 20.6µM, TDP1 cell noCPT inconclusive (no result: VP16 counter, RORg inh)
CCOc1ccc(CCNC(=O)c2sc3nc4n(c(=O)c3c2C)CCC4)cc1OCC	ELG1 repair inh 6.5µM
COc1ccc(Cl)cc1C(=O)C1CCCN(Cc2cnc(N3CCOCC3)s2)C1 (stereo not drawn)	DT40 TDP1 CPT inconclusive, TDP1 cell noCPT 29µM
O=C(CC1OCC2CCCN2C1=O)Nc1ccc([N+](=O)[O-])cc1 (stereo not drawn)	IL-1B inflam inh inconclusive, DT40 TDP1 CPT 16µM, VP16 counter inconclusive, RORg inh inconclusive, TDP1 cell noCPT inconclusive
CCc1ccccc1Nc1nn2c(=O)c3ccc(C(=O)NCc4ccccc4Cl)cc3nc2s1	DT40 TDP1 CPT inconclusive, TDP1 cell noCPT 9.2µM (no result: IL-1B inflam inh, ELG1 repair inh, VP16 counter, RORg inh)
CCC(CC)C(=O)N1CCc2cc(OC)c(OC)cc2C1COc1ccc2c(C)cc(=O)oc2c1 (stereo not drawn)	DT40 TDP1 CPT inconclusive, TDP1 cell noCPT 16µM (no result: IL-1B inflam inh, ELG1 repair inh, VP16 counter, RORg inh)
CCn1cc2nc(SCC(=O)Nc3cc(OC)ccc3OC)n(Cc3ccc(Cl)cc3)c(=O)c2n1	DT40 TDP1 CPT 12µM, TDP1 cell noCPT 8.2µM (no result: IL-1B inflam inh, ELG1 repair inh, VP16 counter, RORg inh)
COc1cc(Cl)c(NC(=O)c2cc(S(=O)(=O)N3CCCCC3)c[nH]2)c(OC)c1	none (no result: IL-1B inflam inh, ELG1 repair inh, VP16 counter, RORg inh)
O=C(NCC1CC1)C1Cc2c(-c3ccc4c(c3)OCO4)ccnc2O1 (stereo not drawn)	DT40 TDP1 CPT inconclusive, TDP1 cell noCPT 18.4µM (no result: ELG1 repair inh, VP16 counter, RORg inh)
COc1ccccc1CCC(=O)Nc1ccc(S(=O)(=O)Nc2nccs2)cc1	none (no result: VP16 counter, RORg inh)
Cn1c(SCC(=O)NCC2CCCO2)nnc1-c1ccco1 (stereo not drawn)	ELG1 repair inh inconclusive (no result: VP16 counter, RORg inh)
CC1(C)OC(=O)C2(Cc3ccccc3N3CCC(c4ccccc4)CC32)C(=O)O1 (stereo not drawn)	none (no result: IL-1B inflam inh, ELG1 repair inh, VP16 counter, RORg inh)
Cc1nc2c(C(=O)N(C)Cc3ccccc3)c[nH]n2c(=O)c1Cc1ccc(Cl)cc1	DT40 TDP1 CPT 18µM, TDP1 cell noCPT inconclusive (no result: IL-1B inflam inh, ELG1 repair inh, VP16 counter, RORg inh)
Cc1ccn2cc(CNC(=O)c3cccc(C(F)(F)F)c3)nc2c1	none (no result: IL-1B inflam inh, ELG1 repair inh, VP16 counter, RORg inh)
COc1cccc(C(=O)N2CCC[C@H]2C(=O)N2CCC[C@H]2C(=O)N[C@H](C)c2ccccc2)c1	none (no result: ELG1 repair inh, VP16 counter, RORg inh)
CCOC(=O)c1[nH]c2ccc(OC)cc2c1NC(=O)CN1CCN(c2ccccn2)CC1	ELG1 repair inh inconclusive (no result: IL-1B inflam inh, DT40 TDP1 CPT, TDP1 cell noCPT)
COc1ccc(CN(CCC(c2ccccc2)c2ccc(OC(C)C)cc2)C(=O)CCl)cc1OC (stereo not drawn)	IL-1B inflam inh -98.5, ELG1 repair inh inconclusive, DT40 TDP1 CPT 2.06µM, VP16 counter inconclusive, RORg inh 12.6µM, TDP1 cell noCPT 2.91µM
O=C(COc1ccccc1C(=O)Nc1ccccc1)Nc1ccccc1F	DT40 TDP1 CPT inconclusive, TDP1 cell noCPT 15.8µM (no result: IL-1B inflam inh, ELG1 repair inh, VP16 counter, RORg inh)
O=C(CSc1nc2c([nH]c3ccccc32)c(=O)n1-c1cccc(C(F)(F)F)c1)N1CCCC1	none (no result: IL-1B inflam inh, ELG1 repair inh, VP16 counter, RORg inh)
CCCN(CCC)CCCNC(=O)c1cc2c(-c3ccc(OC)c(OC)c3)nn(C)c2s1	IL-1B inflam inh -52.4, DT40 TDP1 CPT 14.6µM, TDP1 cell noCPT 4.61µM
CC(=O)NC1(C)CCC2CC1C(C)=NC2(C)C (stereo not drawn)	none (no result: ELG1 repair inh, VP16 counter, RORg inh)
Cn1c(SCc2ccc(Br)cc2)nc2c(c1=O)SCC2	ELG1 repair inh inconclusive, DT40 TDP1 CPT 18µM, VP16 counter inconclusive, RORg inh inconclusive, TDP1 cell noCPT 16µM
O=C(CNC(=O)c1cccc(F)c1)NC1CC1	none (no result: VP16 counter, RORg inh)
O=C(NCCCN1CCOCC1)c1ccc2c(c1)N(Cc1cccc(Cl)c1)C(=O)CS2	DT40 TDP1 CPT inconclusive, TDP1 cell noCPT 16µM
COc1ccc(Nc2ccc3cc(S(=O)(=O)N4CCCC4)ccc3n2)cc1OC	DT40 TDP1 CPT 18µM, TDP1 cell noCPT 21µM (no result: IL-1B inflam inh, ELG1 repair inh, VP16 counter, RORg inh)
COC(=O)CCCC[C@@H]1O[C@H](CCc2ccccc2)Cc2[nH]c(=S)[nH]c(=O)c21	TDP1 cell noCPT inconclusive (no result: ELG1 repair inh, VP16 counter, RORg inh)
CCOC(=O)c1c(C)[nH]c(C(=O)NCCc2ccc(OC)c(OC)c2)c1C	DT40 TDP1 CPT inconclusive, TDP1 cell noCPT 14.6µM
CC1(C)Cc2c(sc3c2c(=N)n(Cc2ccco2)c(=O)n3CC(=O)Nc2cccc(Cl)c2)CO1	IL-1B inflam inh inconclusive, ELG1 repair inh inconclusive, DT40 TDP1 CPT inconclusive, RORg inh inconclusive, TDP1 cell noCPT 21µM
O=C(c1ccncc1)N1N=C(C2CCCCC2)CC1(O)C(F)(F)F (stereo not drawn)	DT40 TDP1 CPT 2.91µM, VP16 counter inconclusive, TDP1 cell noCPT 4.61µM
CCc1cc(C(c2ccc(F)cc2)N2CCOCC2)c(NC(=O)c2ccccc2)s1 (stereo not drawn)	IL-1B inflam inh inconclusive, ELG1 repair inh inconclusive, DT40 TDP1 CPT inconclusive, TDP1 cell noCPT inconclusive
Cc1nnc(N2CCN(C(=O)NCCC(C)C)CC2)c2nn(-c3ccc(Cl)cc3)c(C)c12	none (no result: IL-1B inflam inh, ELG1 repair inh, VP16 counter, RORg inh)
